Compound activity: PubChem BioAssay, National Center for Advancing Translational Sciences (NCATS)
Only some compounds are listed: those with a hit (about 2.7% of all), similar ones and a draw of the others.
HepG2 tox: counter-screen for TGF-b inhibitors: cytotoxicity in HepG2 cells | actives 0.76% (n = 410,000) | Potency, µM (top dose mostly 46.1 µM), most hits filed as cytotoxic | HepG2 CAGA-GFP viability, ATP luminescence, 18 h
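CellTiter-Glo luminescence gave cytotoxicity after 18 hours at 37 degrees C. The cells were HepG2 CAGA-GFP in 1% FBS DMEM, stimulated with 500 pg/mL TGF-beta after compound addition. %Activity was normalised to no-cell wells (complete cell-killing) and DMSO (no toxicity), and curves were fitted and classified.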
TGFb SMAD3 inh: inhibitors of TGF-b signaling; HepG2 CAGA-GFP TGF-b/SMAD3 reporter, GFP fluorescence, 18 h; TGF-beta stimulated, 500 pg/mL final; Potency, µM (doses to about 46.1 µM), most hits filed as inhibitors; actives 1.2% (n = 410,000); AID 588855; further: nearly all actives have a fitted effect of over 65% in size
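Read-out: total well GFP (ex488/em500-530) summed from mean per-cell fluorescence. Cells: HEPG2 CAGA-GFP, 1% FBS DMEM, 18 h at 37 degrees C with 500 pg/mL final TGF-beta. Unstimulated wells served as the full-inhibition control; stimulated DMSO wells = 0%.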
ATXN2 expr inh: reduces ATXN2 reporter expression in HEK-293 cells | actives 0.72% (n = 360,000) | Potency, µM (top dose mostly 57 µM), usual class: inhibitors | AID 1745845 | HEK-293 ATXN2-luciferase reporter, luminescence, 24 h; further: nearly all actives have a fitted effect of over 55% in size
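ATXN2-luciferase reporter cells (luciferase flanked by upstream and downstream ATXN2 gene portions) were treated 24 h at 37 °C with compounds at up to 57 uM. SteadyGlo luminescence gave expression; GF-AFC fluorescence gave viability.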
S2 tox: viability counter-screen for ATXN expression inhibitors | S2 cells (HEK-293 line with an ATXN2-luciferase reporter) viability, CellTiter-Fluor protease fluorescence, 24 h | Potency, µM (top dose mostly 56.7 µM), actives largely listed as cytotoxic | actives 0.49% (n = 400,000) | AID 651635; further: nearly all actives have a fitted effect of over 40% in size
12-LOX inh: blocks human arachidonate 12S-lipoxygenase; AID 1671190; purified 12hLO, xylenol orange hydroperoxide absorbance; Potency, µM (top dose mostly 108 µM), hits mostly inhibitors; actives 1.1% (n = 580,000); P18054
Target sequence (P18054 whole entry, looked up): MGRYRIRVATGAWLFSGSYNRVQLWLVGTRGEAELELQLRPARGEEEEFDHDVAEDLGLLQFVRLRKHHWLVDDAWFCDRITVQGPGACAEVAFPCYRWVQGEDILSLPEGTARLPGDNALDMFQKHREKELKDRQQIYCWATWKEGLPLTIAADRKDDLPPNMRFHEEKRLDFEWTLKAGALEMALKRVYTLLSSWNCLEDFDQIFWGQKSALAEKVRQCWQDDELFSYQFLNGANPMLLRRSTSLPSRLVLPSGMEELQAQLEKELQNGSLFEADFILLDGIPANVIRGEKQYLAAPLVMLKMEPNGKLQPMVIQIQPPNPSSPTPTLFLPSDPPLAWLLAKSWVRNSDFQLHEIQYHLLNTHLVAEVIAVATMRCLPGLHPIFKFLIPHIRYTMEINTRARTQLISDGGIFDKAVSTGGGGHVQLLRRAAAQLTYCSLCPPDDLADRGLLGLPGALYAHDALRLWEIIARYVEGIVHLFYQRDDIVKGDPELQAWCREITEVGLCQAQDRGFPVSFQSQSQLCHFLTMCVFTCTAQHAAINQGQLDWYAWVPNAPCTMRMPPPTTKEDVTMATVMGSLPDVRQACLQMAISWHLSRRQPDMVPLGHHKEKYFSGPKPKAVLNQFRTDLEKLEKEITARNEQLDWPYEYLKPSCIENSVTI
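Hydroperoxide product was detected by ferrous iron/xylenol orange as the 573 to 405 nm absorbance ratio. Arachidonic acid at 40 uM (final) was turned over for 30 min at room temperature by 150 nM human 12hLO, pH 7.0 Hepes buffer, after 15 min compound preincubation.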
A number is an active result; i = inactive; ? = inconclusive; nt = no result shown; ! = not confirmed by another sample; [ ] = remark or other dose. The call rests on the fitted dose curve; in most records, active means well fitted curve in the direction sought with a large enough effect; inconclusive means small, poorly fitted or top-dose-only effect, or another doubt; inactive means no such curve, though single readings can be large; an effect the other way counts as inactive or inconclusive.

SMILES	HepG2 tox	TGFb SMAD3 inh	ATXN2 expr inh	S2 tox	12-LOX inh
CCNc1ncc2nc(-c3ccc(OC)cc3)c(=O)n(CCc3ccccc3)c2n1	nt	nt	nt	nt	i
O=C(CCc1nnc2ccc(N3CCOCC3)nn12)NCC1CCN(Cc2ccc(F)cc2)CC1	nt	nt	nt	nt	i
O=C1S/C(=C\c2ccc(N3CCOCC3)o2)C(=O)N1Cc1c(F)cccc1Cl	i	i	i	i	32µM
CCOc1ccc(NC(=O)Cn2sc3nc(C)cc(C)c3c2=O)cc1	i	11.2µM	i	i	nt
Cc1sc2ncnc(N/N=C/c3cccc(O)c3)c2c1C	i	?	i	nt	i
Cc1ccc(NC(=O)c2cncn2-c2ccc(F)cc2)cc1S(N)(=O)=O	nt	nt	nt	nt	i
O=S(=O)(NC(c1ccccc1)c1ccccc1)c1cccc2nsnc12	nt	nt	nt	nt	11µM
COc1ccc(/C=C/C(=O)Nc2ccccc2C(=O)O)cc1OC	i	i	?	i	i
O=C1C=C(N2CCOCC2)c2ccccc2C1=O	5µM	5µM	?	25µM	i
Fc1cccc(Nc2nc(-c3ccccc3)no2)c1	nt	nt	nt	nt	35µM
CN(C)CCCn1c(=O)n(Cc2ccco2)c(=O)c2c3c(sc21)CCCCC3	13µM	?	i	i	i
Cc1cc(S(=O)(=O)Nc2cccc(C(F)(F)F)c2)sc1C(=O)O	nt	nt	nt	nt	i
O=C(NNc1nc2ccc(F)cc2s1)c1cccc(F)c1	i	13µM	i[11.3 µM]	?	?
COc1ccc(NC(=S)/N=C(\N)Nc2nc(C)c3ccc(C)cc3n2)cc1	i	i	?	16µM	?
Cc1cnc(NC(=O)Nc2cc(Br)c(C)cc2OC[C@@H]2CNCCO2)cn1	nt	nt	1.2µM	nt	i
Cc1cc(C)c2c(CN3CCN(c4ccccc4)CC3)cc(=O)oc2c1	i	i	i	i	i
Cc1nn(C)c2sc(C(=O)N3CCN(S(=O)(=O)c4cc(F)ccc4F)CC3)cc12	nt	nt	nt	nt	i
Cc1ccc2c(c1)C(=O)C(=O)N2CCCOc1ccccc1	i	17.8µM	i	i	i
O=C(COC(=O)/C(=C/c1cccs1)c1cccs1)NC(c1ccccc1)c1ccccc1	i	13µM	i	i	i
CN(C)c1ccc(CN2CCC3(CC2)CC(=O)Nc2ccccc2O3)cc1	nt	nt	nt	nt	i[6.33 µM]
Cc1ccc2c(C)c(CCC(=O)Nc3ccccc3Cl)c(=O)oc2c1	nt	nt	nt	nt	i
COc1ccccc1NS(=O)(=O)c1cccc(C(=O)N/N=C/c2ccc3c(c2)OCCO3)c1	i	i	i	i	i
C=CCNCc1ccc(OCC)c(OCC)c1	nt	nt	nt	nt	i
Cc1ccc2c(c1)S/C(=C\c1cccc[n+]1C)N2CCO	i	?	nt	i	i
Cc1cccc(C(=O)Nc2sc3c(c2C(N)=O)CCCCC3)c1	nt	nt	nt	nt	10µM
SMILES	HepG2 tox	TGFb SMAD3 inh	ATXN2 expr inh	S2 tox	12-LOX inh
Cc1ccc(-n2cc(CN3CCC(CO)(Cc4cccc(C(F)(F)F)c4)CC3)cn2)cc1	11µM	?	i[11.3 µM]	i	?
Cc1ccc(CNC(=O)c2c[nH]c3ccc(S(=O)(=O)Nc4ccc(C(C)C)cc4)cc3c2=O)cc1	11µM	?	nt	nt	?
COc1ccc(-n2c(=O)c(CCc3ccccc3)nc3cnc(N4CCNCC4)nc32)cc1	nt	nt	nt	nt	i
O=C(O)/C=C/c1ccc(-c2ccc(Br)cc2Cl)o1	nt	nt	nt	nt	7.94µM
CCC1CCCCN1C(=O)Cn1c(=O)n(-c2cc(C)cc(C)c2)c(=O)c2sccc21 (stereo not given)	nt	nt	nt	nt	i
Cc1ccc2nc(Cl)c3cc(C(=O)NCCCN(C)Cc4ccccc4)sc3c2c1	13µM	?	nt	nt	i
Cc1ccc(C(=O)Nc2ccc3ncccc3c2)cc1	i	i	i	?	i
Cc1sc(NC(=O)CC(C)(C)C)c(C#N)c1C	nt	nt	nt	nt	13µM
COc1ccc(-n2c(=O)c(CCc3ccccc3)nc3cnc(N4CCN(C)CC4)nc32)cc1	nt	nt	nt	nt	12.6µM
CCOC(=O)C1=C(C)N(C[C@@H]2CC[C@@H](Cc3ccc(-c4ccccc4)cc3)O2)C(=O)NC1c1ccc(C(F)(F)F)cc1 (stereo not given in full)	i	i	i	i	i
O=C(Nc1nnc(-c2ccc3c(c2)OCCO3)o1)c1ccc(Cc2ccccc2)cc1	i	?	?	25µM	i
